Experimental data from PubChem BioAssay AID1159580 (chemical genetic matrix, 2015).
In all, about 5,500 compounds went through this assay and about 2,000 (36%) were called active. About 18% were inconclusive and are not listed. Cut-off read from the data, not from the text of the source: active = normalized growth mostly below about 0.91 (no sharp cut-off); inconclusive = no clear call, values can overlap the other calls; inactive = mostly above about 0.92. The list shows a part of the results.

Assay: chemical genetic growth profiling, strain panel (AID 1159580);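 note: tested at 20 µM; growth read once vehicle control cultures reached saturation at 30 °C; 1 = growth at the plate median or of vehicle wells; lower values mean less growth of the strain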
Conditions: growth OD
[1] = S. cerevisiae deletion strains, locus YAL013W, strain DEP1, active compounds read low
[2] = S. cerevisiae deletion strains, locus YDL101C, strain DUN1, active compounds read low
[3] = S. cerevisiae deletion strains, locus YDR150W, strain NUM1, active compounds read low
[4] = S. cerevisiae deletion strains, locus YEL061C, strain CIN8, active compounds read low
[5] = S. cerevisiae deletion strains, locus YGR078C, strain PAC10, active compounds read low
[6] = S. cerevisiae deletion strains, locus YHR030C, strain SLT2, active compounds read low
[7] = S. cerevisiae deletion strains, locus YHR087W, strain rtc3, active compounds read low
[8] = S. cerevisiae deletion strains, locus YJR043C, strain POL32, active compounds read low
[9] = S. cerevisiae deletion strains, locus YJR075W, strain HOC1, active compounds read low
[10] = S. cerevisiae deletion strains, locus YLR039C, strain RIC1, active compounds read low
[11] = S. cerevisiae deletion strains, locus YLR058C, strain SHM2 (second series), active compounds read low
[12] = S. cerevisiae deletion strains, locus YLR085C, strain ARP6, active compounds read low
[13] = S. cerevisiae deletion strains, locus YLR262C, strain YPT6, active compounds read low
[14] = S. cerevisiae deletion strains, locus YML094W, strain GIM5, active compounds read low
[15] = S. cerevisiae deletion strains, locus YMR219W, strain ESC1, active compounds read low
[16] = S. cerevisiae deletion strains, locus YMR263W, strain SAP30, active compounds read low
[17] = S. cerevisiae deletion strains, locus YNL153C, strain GIM3, active compounds read low
[18] = S. cerevisiae deletion strains, locus YNL298W, strain CLA4 (second series), active compounds read low
[19] = S. cerevisiae deletion strains, locus YNL322C, strain KRE1, active compounds read low
[20] = S. cerevisiae deletion strains, locus YNR030W, strain Alg12, active compounds read low
[21] = S. cerevisiae deletion strains, locus YPL055C, strain LGE1, active compounds read low
[22] = S. cerevisiae deletion strains, locus YPL241C, strain CIN2, active compounds read low
[23] = S. cerevisiae deletion strains, locus YPR135W, strain CTF4, active compounds read low
[24] = S. cerevisiae strains, strain wild type, active compounds read low

Measured: normalized growth

S=C1NC2(CCCCC2)NN1c1ccccc1
active: [1] 0.869 | S. cerevisiae deletion strains, locus YCL061C, strain MRC1, active compounds read low 0.892 | [4] 0.14 | [5] 0.761 | [6] 0.1 | S. cerevisiae deletion strains, locus YKL190W, strain CNB1, active compounds read low 0.0617 | [10] 0.116 | [12] 0.0768 | [13] 0.114 | [14] 0.0764 | [16] 0.895 | [17] 0.884 | [18] 0.0996 | [20] 0.0942 | S. cerevisiae deletion strains, locus YOL006C, strain TOP1, active compounds read low 0.088 | [21] 0.759 | [22] 0.0946 | [23] 0.223 | [24] 0.0726
inactive: [2] 0.92 | [3] 0.836 | [7] 0.987 | [8] 0.94 | [9] 0.908 | [11] 0.98 | [15] 0.956 | [19] 0.988

O=C1NN(c2ccccc2)C(=S)Nc2ccccc21
inactive: [1] 1 | S. cerevisiae deletion strains, locus YBR229C, strain ROT2, active compounds read low 1.01 | [2] 0.988 | [3] 0.994 | [4] 1.01 | [5] 0.986 | [6] 0.986 | [7] 1 | S. cerevisiae deletion strains, locus YJL187C, strain SWE1, active compounds read low 0.988 | [8] 0.997 | [9] 0.994 | [10] 0.994 | [11] 1 | [12] 0.984 | [13] 0.999 | [14] 0.987 | [15] 0.999 | [16] 0.996 | S. cerevisiae deletion strains, locus YMR307W, strain GAS1, active compounds read low 0.965 | [17] 0.978 | [18] 1.01 | [19] 1.01 | [20] 1 | [21] 1.02 | [22] 0.98 | [23] 0.979 | [24] 1.01
